SMILES strings stand for the structures. Inconclusive results are not listed. Where a call stands in place of a potency, no number is given. Values without a mark were called inactive. Calls of active or inactive are those of the source. Calls follow the shape of the dose curve; as a rule, active = well fitted inhibition curve with a large enough effect; inconclusive = small, poorly fitted or top-dose-only effect; inactive = no such curve, though single readings can be large or run the other way.
Potency is read from the fitted curve at half-maximal effect.

This experiment in a line: Primary fluorescence-based thiol-reactive (MSTI) qHTS assay for identification of artifact compounds. (AID 1845221). Also: nearly all actives have a fitted effect of over 65% in size.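 As to activity change, negative = thiol reactive: thiol-reactive compounds lower the probe fluorescence signal.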 To be noted: MSTI thiol-reactivity probe, 1 h; series mostly up to 53.8 µM. From the text:
PI: Alexander Tropsha Ph.D.
UNC Eshelman School of Pharmacy
University of North Carolina, Chapel Hill, North Carolina
Hits from high-throughput screening (HTS) of chemical libraries are often false positives due to their interference with the assay detection technology. In response to this problem, we generated the largest publicly available library of chemical liabilities and developed a free webtool to predict HTS artifacts, both of which are described herein. More specifically, we generated, curated, and integrated HTS datasets for thiol reactivity, redox activity, and luciferase (firefly and nano) activity. Using these curated datasets, we developed and validated several Quantitative Structure-Interference Relationship (QSIR) models to predict nuisance behavior. […] These models were employed for virtual profiling of the National Center for Advancing Translational Science's (NCATS) in-house library, and 256 compounds for each assay were selected for the experimental validation of nuisance behavior. The BA for these external predictions ranged from 58 to 78% for compounds within the applicability domains of the models. […] The models developed in this study, along with aggregation models previously developed by our group (SCAM Detective) were implemented in "Liability Predictor," an online tool which may be used as part of chemical library design or for triaging HTS hits. Both the models and the curated datasets are publicly available at https://liability.mml.unc.edu/.
SEQUENCE No. (e.g., 1, 2, 3, etc.); […] (e.g., Cells, Incubation, Reagent, etc.); VALUE; DESCRIPTION.
1; Reagent; 4 uL; […].
2; Compounds and control; 16 nL; Kalypsis pin tool (Wako USA) equipped with a 1536-well pin head.
4; Detection; Fluorescence, ViewLux microplate reader, 525 nm excitation, 598 nm emission.
NOTES (numbers refer to Sequence numbers above)
1. Assays determining (E)-2-(4-mercaptostyryl)-1,3,3-trimethyl-3H-indol-1-ium (MSTI) reactivity were performed as previously described in the literature with modifications for the quick identification of compounds reacting with thiol. In brief, 4 uL of MSTI or positive control Acetyl-MSTI (final concentrations of 4 uM and 4 uM, respectively) in assay buffer (2% DMSO in 1X PBS pH 7.4) was dispensed into all wells of a 1536-well assay plate (solid-bottom black plate; Greiner Bio One, Monroe, NC).
2. A Wako Pin-tool (Wako Automation, Richmond, VA) was used to transfer 16 nL of compounds (consisting of 7-plates in qHTS format, final concentration range 18.3 nM to 114 uM) or control MLS001163887 (final concentration range 1.22 nM to 40 uM).
3. Plates were centrifuged (121xg, 15 seconds) and incubated for 1 hour at room temperature protected from light.
4. Samples were read for fluorescence (Ex/Em = 525(20)/598(25) nm) on a ViewLux CCD imager (PerkinElmer). Data were normalized to Acetyl-MSTI (0% activity) and MSTI (100% activity) and the resulting percent inhibition data were fitted to a 4-parameter Hill equation using NCATS in-house software.
On the technique in general: In qHTS, concentration-response curves come from the screen itself.
`COc1cc(C(C)=O)ccc1O[C@@H]1O[C@H](CO)[C@@H](O)[C@H](O)[C@H]1O`: the Potency entry is “inactive”.

Consider `C=CCC/C=C/C#CCCCCCCCC[C@H]1C(=O)O[C@H](C)[C@@H]1O`, for which the Potency result is “inactive”.

`O=C1C(Cl)=C(N2CCOCC2)C(=O)N1c1ccc(Cl)c(Cl)c1`: the Potency result is “inactive”. As for `CC1(O)CC(O)C2C(C(=O)O)=COC(OC3OC(CO)C(O)C(O)C3OC(=O)/C=C/c3ccc(O)cc3)C21` (stereo not given), the Potency was 4.12 µM (active). The same measure, in the same setting: the value for `CC1=C2C(=O)C=C(CO[C@@H]3O[C@H](CO)[C@@H](O)[C@H](O)[C@H]3O)[C@@H]2[C@H]2OC(=O)[C@H](C)[C@@H]2[C@@H](O)C1` was “inactive”. Regarding `CC(=O)NC(C(=O)OC1CCC(C)(C)C2CC=C3C(=O)OCC3C12C)C(C)C` (stereo not given), the Potency result was “inactive”. The same measure, in the same setting: the value for `COc1cncc(C#Cc2ccccn2)c1` was “inactive”.

As to `C/C=C1/[C@H](O[C@@H]2O[C@H](CO)[C@@H](O)[C@H](O)[C@H]2O)OC=C2C(=O)O[C@@H]3C[C@@H](C(C)CO)[C@H](COC(=O)C[C@H]21)[C@H]3C` (stereo not given in full), the Potency result was “inactive”.

As for `CC(O)C(=O)/C=C/C=C/C(=O)OC1C=C2COC(=O)C2(O)C2(C)CCCC(C)(C)C12` (stereo not given), the Potency result is “inactive”. As to `CCNC(=O)C1CC(F)(c2ccc(CN3CCCC3)c(F)c2)C1` (stereo not given), the Potency entry is “inactive”.

For the molecule `COC(=O)C1=COC(O[C@@H]2O[C@H](CO)[C@@H](O)[C@H](O)[C@H]2O)/C(=C\COC(=O)/C=C/c2ccccc2)C1CC(=O)OCCc1ccc(O)cc1` (stereo not given in full), the Potency entry is “inactive”. As to `OCC(O)C(c1c[nH]c2ccccc12)c1c[nH]c2ccccc12` (stereo not given), the Potency was 6.7 µM (active). Same read-out and setting: the value for `C=CC1(C)C=C2CC[C@H]3[C@@](C)(C(=O)O)CCC[C@]3(C)C2CC1` (stereo not given in full) was “inactive”; that for `CC1(C)C2CC[C@]3(C)C(C(=O)C=C4[C@H]5C[C@@](C)(C(=O)O)CC[C@]5(C)CC[C@]43C)[C@@]2(C)CC[C@@H]1O` (stereo not given in full) was “inactive”.

For the molecule `C=CCC1=C[C@]2(OC)[C@H](C)[C@@H](c3ccc(OC)c(OC)c3)O[C@]2(OC)CC1=O`, the Potency result is “inactive”. Consider `COC(=O)[C@H](Cc1cccc(C(=N)N)c1)[C@@H](C)NC(=O)c1ccc(-c2cc[n+]([O-])cc2)cc1`, for which the Potency result was “inactive”. Turning to `COc1cc(C(CO)CO[C@@H]2O[C@H](CO)[C@@H](O)[C@H](O)[C@H]2O)ccc1O` (stereo not given in full), the Potency result was “inactive”. Same read-out and setting: to `COc1cc([C@H]2OC[C@](O)(Cc3ccc(O[C@@H]4O[C@H](CO)[C@@H](O)[C@H](O)[C@H]4O)c(OC)c3)[C@@H]2CO)ccc1O` belongs “inactive”. Still for that read-out and setting: to `O=C(O)CCc1cc2ccoc2cc1O[C@@H]1O[C@H](CO)[C@@H](O)[C@H](O)[C@H]1O` belongs “inactive”. Same read-out and setting: to `CC1CC2(O)OC(=O)C3=C2C(CCC3)[C@@]12C[C@@H](c1ccoc1)OC2=O` (stereo not given in full) belongs 4.65 µM (active). On to `C/C=C/C=C/C(O)=C1/C(=O)[C@]2(C)C(=O)[C@@](C)(O)[C@H]1[C@H]([C@@]1(C)OC(=O)C(C)=C1O)[C@H]2C(=O)CC/C=C/C`, for which the Potency was 4.12 µM (active).

`CCOc1ccc(-c2cc(NC(=O)c3c(F)cccc3F)c(C(=O)O)s2)cc1`: the Potency result was “inactive”.

As to `COc1cc(C(=O)OCC2=CCC3C(C(=O)O)=COC(O[C@@H]4O[C@H](CO)[C@@H](O)[C@H](O)[C@H]4O)C23)ccc1O` (stereo not given in full), the Potency is 11.6 µM (active). Regarding `COC(=O)C(Cc1ccccc1)NC(=O)c1ccccc1` (stereo not given), the Potency result is “inactive”. On to `CC1C2=CC(=O)OC2(O)CC2C1C(O)CC1C(C)(CO)CCCC21C` (stereo not given), for which the Potency result was “inactive”. As for `CC1(C)CC[C@]2(C(=O)O[C@@H]3O[C@H](CO)[C@@H](O)[C@H](O)[C@H]3O)CC[C@]3(C)C(=CCC4[C@@]5(C)C[C@H](O)[C@H](O[C@@H]6OC[C@@H](O)[C@H](O)[C@H]6O)[C@@](C)(CO)C5CC[C@]43C)C2C1` (stereo not given in full), the activity change, negative = thiol reactive is 298% [at 11.5 µM]. As for `COc1cc(OC)cc(-c2ccc3c(-c4ccc(F)cc4)[nH]nc3n2)c1`, the Potency entry is “inactive”. Regarding `C/C1=C\CC(C)(C)/C=C/C/C(C(=O)O)=C/CC1`, the Potency entry is “inactive”. Consider `CO[C@@H]1[C@]2(O)C(=O)N3/C=C\C(C)(C)c4[nH]c5ccccc5c4/C=C\3C(=O)N2[C@]23[C@H](CO)C(C)(C)N2c2ccccc2[C@]13O`, for which the Potency was 1.84 µM (active). For the molecule `CC1(C)CC[C@]2(C(=O)O)[C@H](O)C[C@]3(C)C(=CCC4[C@@]5(C)CC[C@H](O[C@@H]6OC[C@@H](O)[C@H](O)[C@H]6O)[C@@](C)(C(=O)O)C5CC[C@]43C)[C@@H]2C1` (stereo not given in full), the Potency entry is “inactive”. Still for that read-out and setting: to `O=C(O)CC/C=C\C[C@H]1CO[C@@H](c2ccccc2Cl)O[C@H]1c1ccccc1O` belongs “inactive”; to `COc1cc(/C=C/C(=O)O)ccc1O[C@@H]1O[C@H](CO)[C@@H](O)[C@H](O)[C@H]1O[C@@H]1OC[C@](O)(CO)[C@H]1O`, “inactive”. Still for that read-out and setting: the value for `COC(=O)C1=CO[C@@H](O[C@@H]2O[C@H](CO)[C@@H](O)[C@H](O)[C@H]2O)[C@@H]2C(C)CC(=O)[C@]12O` (stereo not given in full) was “inactive”; that for `COc1cc(/C=C/C(=O)OC[C@H]2O[C@@H](OC3CC(C)=C(C(=O)O)C(C)(C)C3)[C@H](O)[C@@H](O)[C@@H]2O)cc(OC)c1O` (stereo not given in full) was 3.27 µM (active); that for `C[C@@H](c1ccccc1)N(C(N)=NC#N)c1cccc2ncccc12` was “inactive”.

As to `COc1ccnc(CCc2nc3ncccc3[nH]2)c1`, the Potency entry was “inactive”. Same read-out and setting: to `CC1(C)CC[C@]2(C(=O)O[C@@H]3O[C@H](CO)[C@@H](O)[C@H](O)[C@H]3O)CC[C@]3(C)C(=CCC4[C@@]5(C)C[C@@H](O)[C@H](O)[C@@](C)(CO)C5[C@H](O)C[C@]43C)C2C1` (stereo not given in full) belongs “inactive”.

On to `C[C@H]1[C@H](C)C[C@@H](C(=O)O)C2CC[C@]3(C)C(=CC[C@@H]4[C@@]5(C)CC[C@H](O)C(C)(C)[C@@H]5CC[C@]43C)[C@@H]21` (stereo not given in full), for which the Potency result was “inactive”. The same measure, in the same setting: the value for `CC(=O)OC1CC(=O)C2(C)C3CC4=C(OC(C)CC4=O)OC3(C)CCC2C1(C)C` (stereo not given) was 11.6 µM (active). In the case of `CC(C)=CC[C@H]1O[C@]2(O)C([C@H]3CCC4[C@@]5(C)CC[C@H](O[C@@H]6O[C@H](CO)[C@H](O)[C@H](O[C@@H]7O[C@H](CO)[C@@H](O)[C@H](O)[C@H]7O)[C@H]6O[C@@H]6O[C@@H](C)[C@H](O)[C@@H](O)[C@H]6O)C(C)(C)C5CC[C@@]4(C)[C@]3(C)[C@H]2O)[C@@]1(C)O` (stereo not given in full), the activity change, negative = thiol reactive was 12.2% [at 11.5 µM].

(Values after PubChem BioAssay (NCATS).)
